Cycloheximide cs – Cycloheximide Counterscreen for Small Molecule Inhibitors of Shiga Toxin | cell reporter, cycloheximide protein synthesis inhibition counterscreen | max response, % | 12% of 300,000 active; in the data active = max response mostly above about 13%, no sharp cut-off; inactive = mostly below about 14%; note: read at 38.3 µM for the half of the compounds with a filed dose; 0% is about no effect
SARS PLpro yeast – qHTS of Yeast-based Assay for SARS-CoV PLP; S. cerevisiae expressing SARS-CoV PLpro, growth rescue; Potency, µM (titrated, usually from 32.9 µM), inactives show at the highest dose activity, positive = growth rescue, actives largely listed as activators; 0.19% of 330,000 active; AID 485353, 2010; note: potency is the fitted concentration of half-maximal effect; 0% is about no effect; nearly all actives have a fitted effect of over 55% in size
NS1 inh – qHTS Assay for Inhibitors of Influenza NS1 Protein Function; Potency, µM (doses to about 46.1 µM), without a hit: at the highest dose activity, positive = more growth; 0.4% of 270,000 active; AID 2326, 2010; note: potency is the fitted concentration of half-maximal effect; actives are rising curves; nearly all actives have a fitted effect of over 50% in size
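A cell-based growth assay was used: compounds that relieve NS1-induced slow growth of budding yeast raise OD600. Assay medium was yeast nitrogen base with ammonium sulphate and -URA supplement, pH 6.0, with 2% galactose.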
Pf growth 96h – Primary qHTS for delayed death inhibitors of the malarial parasite plastid, 96 hour incubation; P. falciparum luciferase reporter growth, 96 h; 6.9% of 320,000 active; Potency, µM (highest dose often 28.7 µM), for inactives: at the top dose activity change, negative = inhibition, actives largely listed as inhibitors; active = well fitted inhibition curve with a large enough effect; inconclusive = small, poorly fitted or top-dose-only effect, or another doubt; inactive = no such curve, though single readings can be large or run the other way; note: potency is the fitted concentration of half-maximal effect; % is set by controls: 0 for no effect and ±100 for the full control effect
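96 h incubation, 37 C, 5% CO2, of luciferase-reporter P. falciparum-infected RBCs (2% hematocrit, 0.05% parasitemia final) with test compounds; endpoint luminescence.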
Pf growth 48h – Primary qHTS for delayed death inhibitors of the malarial parasite plastid, 48 hour incubation. P. falciparum luciferase growth in erythrocytes, 48 h. Potency, µM (doses to about 28.7 µM), without a hit: top-dose activity change, negative = inhibition, hits mostly inhibitors. 5.9% of 310,000 active. AID 504832, 2011; active = well fitted inhibition curve with a large enough effect; inconclusive = small, poorly fitted or top-dose-only effect, or another doubt; inactive = no such curve, though single readings can be large or run the other way; note: potency is the fitted concentration of half-maximal effect; % is set by controls: 0 for no effect and ±100 for the full control effect
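Growth was read as firefly luciferase luminescence after a 48 h, 37 C, 5% CO2 exposure of compounds to reporter-bearing P. falciparum cultures (0.1% parasitemia, 2% hematocrit final) in Albumax-supplemented RPMI 1640.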
Shiga toxin inh – A qHTS for Small Molecule Inhibitors of Shiga Toxin; Vero cells, Shiga toxin protein synthesis inhibition reporter; inhibition, % at 38.7 µM; 9.2% of 290,000 active; in the data active = inhibition mostly above about 28%, no sharp cut-off; inactive = mostly below about 43%; note: 0% is about no effect
* marks the source's active call; other numbers are inactive results; i = inactive; ? = inconclusive; nt = no result shown; [ ] = remark or other dose. Sampled rows, rich in hits. Any-hit rate of the full collection: about 21%. Unless noted, calls come from the whole dose curve.

SMILES	Cycloheximide cs	SARS PLpro yeast	NS1 inh	Pf growth 96h	Pf growth 48h	Shiga toxin inh
O=C(c1cc(-c2cccc(Cl)c2)on1)N1CCN(c2ccc(F)cc2)CC1	-2.9	0.5%	5.1%	?	8.6%	-18.9
O=C(O)COc1ccccc1/C=N/NC(=O)Cc1csc(Nc2cccc(C(F)(F)F)c2)n1	-5.9	-7.3%	nt	0.8%	-12.1%	-5.0
COc1cc2c(cc1OC)CN(CC(=O)Nc1ccc(C)c(S(=O)(=O)N3CCOCC3)c1)CC2	-8.7	9.5%	-12.9%	11.7µM*	?	-6.1
CN1CCN(CC(O)COc2ccc(Cl)cc2)CC1 (stereo not drawn)	-4.6	8.4%	6.7%	20.1%	nt	-4.8
C#CCOCCOCCOCCNc1nc(N2CCN(C(=O)Cn3cc(CCCCN)nn3)CC2)nc(N2CCN(C(=O)[C@H]([C@@H](C)CC)n3cc(CCCCN)nn3)CC2)n1	nt	-0.1%	nt	76.7%	-6.3%	nt
Cc1occc1C(=O)Nc1ccc(S(=O)(=O)N2CCCC2)cc1	8.9	3.9%	-5.8%	-0.2%	11.3%	29.0*
CCN1C(=O)C(CC(=O)Nc2ccc(F)cc2)N(CCCN2CCN(c3ccc(F)cc3)CC2)C1=S (stereo not drawn)	-6.1	2.0%	nt	?	?	-8.3
O=C(Nc1cnc2ccccn2c1=O)c1ccc(Cl)cc1Cl	44.1*	-2.1%	nt	i	424.6%	96.3*
Cc1cc(C)nc(N2CCN(C(=O)c3ccc(S(=O)(=O)N4CCCCCC4)cc3)CC2)n1	-2.6	-3.1%	5.9%	-15.9%	-4.2%	19.9
Cc1ccc(S(=O)(=O)NCC(=O)N2CCc3ccccc3C2)cc1	0.7	3.6%	6.9%	?	?	-7.4
O=C(Cc1ccc2c(c1)CCCC2)Nc1ccccc1Br	13.6	3.6%	-2.5%	2.62µM*	3.7µM*	-14.4
CCc1ccc(NCc2cc3c(C)nn(-c4ccccc4)c3[nH]c2=O)cc1	-3.1	-16.5%	-86.9%	?	nt	-8.0
COc1ccc(OC)c(NC(=O)CSc2nnc(-c3cnccn3)n2C)c1	-0.5	-1.7%	-7.8%	?	?	-3.6
CCc1ccc(-c2cn3nc(-c4ccccc4)cnc3n2)cc1	24.6*	-1.7%	-1.1%	63.7%	43.4%	63.8*
CC1CCN(S(=O)(=O)c2ccc(S(=O)(=O)N3CCCC3)cc2)CC1	5.4	-2.6%	5.5%	31.5%	6.6%	-6.5
O=[N+]([O-])c1cccnc1N1CCN(Cc2ccc3c(c2)OCO3)CC1	8.2	0.3%	14.1%	?	-3.0%	24.3
CCN(CC)C(=O)COc1ccc2c(-c3ccc(OC)cc3)cc(=O)oc2c1	0.2	-0.9%	-6.0%	?	?	-12.3
COc1ccccc1N1CCN(S(=O)(=O)c2ccc3nc(-c4ccccc4)[nH]c3c2)CC1	-6.6	28.5%	24.3%	2.94µM*	-25.4%	-8.1
c1ccc(-c2ccc(OCCCn3cncn3)cc2)cc1	40.6*	-9.9%	-102.3%	?	70.8%	60.9*
FC(F)(F)c1cccc(Sc2cc(C(F)(F)F)nc(-c3ccccn3)n2)c1	-0.9	-5.1%	24.3%	?	0.0%	-16.3
COC(=O)C1=C(N)N(c2ccc(F)cc2)C2=C(C(=O)CCC2)C1c1ccc2c(c1)OCO2 (stereo not drawn)	-2.2	1.4%	-4.6%	65.3%	10.4µM*	-1.6
COc1cccc(-c2nnc(NC(=O)c3ccc(Cl)s3)o2)c1	4.8	-28.7%	-83.7%	11.7µM*	?	-1.6
N#C/C(=C/c1ccc(C(=O)O)cc1)C(=O)Nc1ccccc1	7.3	-1.7%	nt	12.5%	9.9%	-15.5
Cc1onc(-c2c(F)cccc2Cl)c1C(=O)Nc1ccc(S(=O)(=O)Nc2ncccn2)cc1	-2.7	1.2%	-11.0%	?	9.0%	-10.4
Nc1n[nH]c(-c2ccccc2[N+](=O)[O-])n1	0.6	8.3%	-5.8%	-29.2%	11.8%	-1.9
SMILES	Cycloheximide cs	SARS PLpro yeast	NS1 inh	Pf growth 96h	Pf growth 48h	Shiga toxin inh
O=C1c2c(O)cc(O)cc2O[C@H](c2ccc(O)c(O)c2)C1O (stereo partly drawn)	-7.4	nt	nt	nt	nt	-10.2
COc1ccc(S(=O)(=O)N2CCCCC2)cc1NC(=O)Cc1cccc(C(F)(F)F)c1	nt	3.1%	nt	0.4%	?	nt
COc1ccc(-c2c(-c3cc(OC)cc(OC)c3)n(C)c3ccc(-c4ccc(S(N)(=O)=O)cc4)cc23)cc1	nt	-1.1%	nt	?	13.1µM*	nt
CCCOc1ccc(C(=O)c2nc3c(n2O)CCCC3)cc1	27.3	-16.7%	-72.4%	?	?	49.9*
COc1ccc(CCC(C)NCc2ccc(Cl)c(Cl)c2)cc1 (stereo not drawn)	-3.0	-8.1%	-25.5%	6.57µM*	9.3%	-12.8
O=C(c1ccccc1F)N(NC(=O)C(O)(c1ccccc1)c1ccccc1)c1ccccc1	1.7	19.4%	11.0%	39.5%	18.0%	2.8
COCc1cc(C)nc(NC2CCCCC2)c1C#N	5.1	-5.4%	5.2%	-26.9%	3.7µM*	-4.2
COC(=O)c1cccc(CSc2nc3ccccc3[nH]2)c1	39.2*	-24.6%	-25.1%	?	225.2%	92.5*
CN(C)c1ccc(C(=O)NC2(N3CCC3=O)CCCC2)cc1	21.9*	0.2%	0.7%	?	-6.6%	26.5
c1cc(NNc2cccc(-c3nn[nH]n3)c2)cc(-c2nn[nH]n2)c1	nt	nt	-1.4%	nt	nt	nt
N#Cc1c(-c2ccccc2F)cc(C2CC2)nc1SCC(=O)c1cccs1	12.9*	7.6%	12.2%	?	?	-12.1
COc1cc(OC)cc(C(=O)Nc2nc(CC(=O)NCc3ccccc3OC)cs2)c1	nt	-3.0%	nt	?	?	nt
O=C1C(Cc2ccccc2)Nc2ncnc(N3CCN(c4ccccc4)CC3)c2N1Cc1ccccc1 (stereo not drawn)	nt	-0.1%	nt	2.94µM*	2.94µM*	nt
O=C(NCCc1ccccn1)C1CC(=O)N(Cc2ccccc2Cl)C1 (stereo not drawn)	-1.2	-7.1%	1.3%	7.3%	nt	15.9
CCN1C(=O)C(=O)c2cc(C)ccc21	nt	11.2µM*	nt	nt	nt	nt
NC(=O)NOCc1ccccc1	-2.8	2.7%	1.2%	54.0%	4.1%	-4.1
CCC(C)NC(=O)CCc1c(C)nc2c(c(C)nn2-c2ccccc2)c1C (stereo not drawn)	-3.0	-1.0%	-0.5%	-16.3%	?	-6.4
CCOC(=O)c1c(NC(=S)Nc2ccccc2)sc2c1CCN(CCc1ccccc1)C2	-6.9	1.5%	?	2.33µM*	13.1µM*	-21.8
Cc1ccc(C(=O)Nc2cccc(S(=O)(=O)N(C)c3ccccc3)c2)o1	nt	-8.0%	nt	13.1µM*	8.28µM*	nt
CC(=O)NC(=S)Nc1ccc(NC(=O)c2cccnc2Cl)cc1	25.2*	-1.5%	-7.2%	-3.6%	?	46.5
CC(=O)Nc1cc(CN2CCCCC2)c(O)c2ncccc12	nt	nt	5.6%	nt	nt	nt
Cc1cccc2c1NC(=O)C21N2CCCC2C(C(=O)c2ccc3ccccc3c2)C12C(=O)Nc1ccccc12 (stereo not drawn)	16.4*	-1.9%	3.4%	?	?	20.1
Cc1ccccc1N(C(=O)c1snc(C(N)=O)c1N)C(C(=O)NCC1CCCO1)c1ccc(F)cc1 (stereo not drawn)	7.4	-7.2%	7.3%	1.2%	?	-16.1
O=[N+]([O-])c1ccc(SCCc2ccccn2)cc1	20.8*	-2.8%	-0.7%	16.5%	18.5%	50.3*

Source: PubChem
